Only some compounds are listed: those with a hit (about 1.8% of all), similar ones and a draw of the others.
NLRP3 yeast inh: NALP3 inflammasome inhibitors in reconstituted yeast, primary screen, luminescence, uHTS; inhibition, % at 10 µM; AID 2825, 2010; 0.39% of 330,000 active; Yeast reconstituted NLRP3/ASC/caspase-1, beta-gal luminescence, 24 h;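 active = inhibition of 50% or more; inactive = inhibition below 50%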;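 also: plate controls were induced DMSO wells for no effect and uninduced yeast grown without galactose for full effect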
SUMO Mot1 rescue: yeast Mot1-301 growth rescue at high temperature, primary screen, SUMOylation pathway inhibitor project, S. cerevisiae, ATP luminescence, 38.5C; 1% of 320,000 active; growth rescue, % at 18.8 µM; S. cerevisiae Mot1-301 growth rescue; percent above DMSO median, 100 means doubled;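 active = every valid replicate shows activation above 250% relative to neutral control wells; inactive = the rest, any valid replicate at or below 250%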;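 also: OY570 slx delta 5 strain wells were the positive control but not used for scaling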
NALP1 yeast inh: NALP1 inflammasome inhibitors in reconstituted yeast, colorimetric, S. cerevisiae, triplicate retest; S. cerevisiae NALP1/ASC/caspase-1 growth, X-gal OD620, 72 h; inhibition, % at 10 µM; 0.61% of 280,000 active; AID 2071, 2009; in the data active = inhibition mostly above about 24%, no sharp cut-off; inactive = mostly below about 32%
PolyA inhibitor: polyadenylation inhibitors in yeast reporter cells, primary screen, luminescence, S. cerevisiae; activity score, % at 12 µM; AID 1875, 2009; 0.02% of 300,000 active; S. cerevisiae SKY197-pL101 polyadenylation reporter, beta-gal luminescence; efflux-impaired pdr1/pdr3 knockout yeast; score 100 = 6 SD above DMSO;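 active = lowest replicate activity score at least 50, where 100 means six control SD above control mean; inconclusive = lowest score under 50 but half or more replicates reach 50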;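 also: yeast exposed to compound for 9 h at 30 °C; higher score means more reporter readthrough which indicates perturbed polyadenylation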
Mot1 SUMO dose: growth restoration of Mot1-301 yeast on galactose, dose response, SUMO pathway inhibitor project, whole organism, S. cerevisiae, ATP luminescence, cherry-picked samples | 2,300 tested, under 10 active | growth activity, percent, % at 42 µM | AID 493004, 2010 | S. cerevisiae Mot1-301 galactose growth, 24 h; -100 = growth of slx-deleted rescue strain | shares compounds with SUMO Mot1 rescue;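 active = Signal drops as the depositor expects, and the fitted half-maximal dose is no more than ten times the top valid tested dose; inconclusive = Poor fit, or a flat curve whose signal drops by 30% to 70%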;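 also: more negative values mean stronger growth rescue toward the control strain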
Numbers without * were called inactive; ? = inconclusive; / = no result given; + = active, no number; [ ] = dose if it differs, or a comment.

SMILES	NLRP3 yeast inh	SUMO Mot1 rescue	NALP1 yeast inh	PolyA inhibitor	Mot1 SUMO dose
CCC(C)N1C(=O)CN(C2CCCCCC2)C(=O)C1c1ccccc1F (stereo unspecified)	-15	422*	-10	-11	-1
Cc1ccc(-n2nc(C)c3c(C)c(CCC(=O)O)c(C)nc32)cc1	16	401	4	2	/
O=C1NC(c2ccccc2)C(C(=O)c2cccs2)C(O)(C(F)(F)F)N1 (stereo unspecified)	13	374*	8	21	0
CCCc1nn(C)c(C(=O)Nc2cccc(C)c2)c1Cl	28	-5	46*	-11	/
O=C1C2CCCCN2C(=O)N1CCCCN1CCN(c2ccccc2Oc2ccccc2)CC1 (stereo unspecified)	22	431*	/	0	0
CCN1C(=O)c2ccc(C(=O)NCc3ccc4c(c3)OCO4)cc2C1=O	8	3	-8	23	/
COc1ccc(/C=C/C(=O)c2ccc3c(c2)OCCO3)cc1[N+](=O)[O-]	17	1	6	-12	/
CCCCC(O)(c1ccc(F)cc1)C(CN1CCOCC1)c1ccc(Cl)cc1 (stereo unspecified)	8	537*	16	-10	0[21 µM]
CCOc1cccc(C(=O)Nc2cc(-c3nn4c(C)nnc4s3)ccc2C)c1	14	170	25	-18	/
Cc1nc(N)c(Cc2ccccc2F)c(N)n1	-14	433*	11	0	1
O=C(OCC(=O)N1CCN(C(=O)c2ccco2)CC1)c1ccccc1	15	-15	3	2	/
CCC1CCCCN1CCCNC(=O)C1CCC(CNS(=O)(=O)c2c(C)cc(C)cc2C)CC1 (stereo unspecified)	-7	509*	8	19	0
c1ccc(CSc2nnc(Cc3ccccc3)o2)cc1	10	2	9	-8	/
COc1ccc(NC(=O)c2ccc(COc3ccccc3OC)o2)cc1OC	4	476*	9	-4	0
CC(C)[C@H]1CN=C2N(CCNC(=O)CCC3CCCCC3)[C@H](Cc3ccc(O)cc3)CN21	12	-17	20	17	/
CC(=O)Nc1ccc(S(=O)(=O)Nc2ccc(S(=O)(=O)Nc3ncccn3)cc2)cc1	14	+	5	8	0
O=C1N/C(=C\c2ccccc2)c2ccccc21	26	35	30	-30	/
COc1cc2c(cc1OC)C(c1ccccc1C)CC(=O)N2 (stereo unspecified)	12	732*	6	-4	0
COc1ccc(NC(=O)C(c2ccccc2)N2CCN(c3ccccn3)CC2)cc1Cl (stereo unspecified)	4	755*	25	0	1
O=S(=O)(NCc1ccccc1)c1ccc(S(=O)(=O)N(Cc2ccccn2)Cc2ccco2)cc1	-4	841*	22	-2	0
COc1ccc(/C=C2/C(=N)N3N=C(CC(=O)N4CCCC4)SC3=NC2=O)cc1	12	6	9	4	/
CCOc1ccc(OCC)c(NC(=O)C2COc3ccccc3O2)c1 (stereo unspecified)	11	824*	39	-8	0
CCCCCCCc1n[nH]c(=S)n1Cc1ccccc1	43	-12	4	2	/
C=C(C)Cn1c(N)cc(=O)nc1SCC(=O)Nc1cccc(C(F)(F)F)c1	-1	413*	34	14	0
Cc1c(NC(=O)CSc2nnnn2C)c(=O)n(-c2ccccc2)n1C	6	14	7	5	/
SMILES	NLRP3 yeast inh	SUMO Mot1 rescue	NALP1 yeast inh	PolyA inhibitor	Mot1 SUMO dose
CCOC(=O)c1cnc(-c2cccc(OC)c2)[nH]c1=O	-8	7	34	22	/
CCOC(=O)C1=C(C)Nc2ncnn2C1/C=C/c1ccccc1 (stereo unspecified)	6	613*	22	-1	0
CC(=O)N1[C@H](Cc2ccccc2)C=C[C@]1(C)C(=O)NCc1ccc(C)o1	3	-23	1	-7	/
CCOc1ccc(CCNC(=O)COC(=O)c2cccc(OC)c2O)cc1OCC	14	541*	3	-8	0
CCCn1c(C)cc(C(=O)CN2C(=O)c3cccc(N)c3C2=O)c1C	-1	-9	10	/	/
CC(=O)c1sc(NC(=O)C2CCN(C(=O)c3ccc(F)cc3)CC2)nc1-c1ccccc1	-11	/	/	17	/
O=C(COC(=O)C1COc2ccccc2O1)NC(=O)NC1CCCCC1 (stereo unspecified)	-3	9	-9	-1	/
CCn1cc(C(=O)NCc2ccccn2)c(=O)c2cc(F)c(N3CCN(C)CC3)cc21	1	388*	8	7	0
Cc1ccc(NC(=O)CN(C)C(=O)c2cccc(Br)c2)cc1	-26	695*	13	-1	0
Cc1ccc(NS(=O)(=O)c2c(C(=O)N3CCCCCC3)c(C)n(C)c2C)c(Cl)c1	-5	73	12	21	/
CC(C)CC(=O)Nc1ccc(C(=O)CN2C(=O)NC3(CCOc4ccccc43)C2=O)cc1 (stereo unspecified)	10	566*	/	5	1
C/C(=N\OCC(=O)N/N=C/c1ccccc1)c1cccs1	6	-1	10	26	/
COc1cccc(-c2nn(-c3ccccc3)cc2/C=C(/NC(=O)c2ccccc2)C(=O)O)c1	12	915*	20	-5	0
CC(O)CC(C(=O)NNc1ccccc1)C(=O)NNc1ccccc1 (stereo unspecified)	20	606*	12	-6	/
COc1ccc(NC(=O)CSc2nc(O)cc(=O)n2-c2ccccc2)cc1	6	10	5	-18	/
COC(=O)C1=C(C)N(Cc2ccccc2)C(=S)N[C@H]1c1cccc(F)c1	23	584*	-8	13	1
CC(/C=N/NC(=O)c1cc(C(C)(C)C)[nH]n1)=C\c1ccccc1	9	8	/	10	/
Cc1sc(NC(=O)c2ccc(F)cc2)c(CN2CCCCCC2)c1C	11	497*	29	-12	1
C(=N\Nc1nncc2ccccc12)/c1ccccn1	18	-22	37*	-12	/
O=c1nc(-c2ccccc2)cn[nH]1	-3	570*	28	-3	0
Cc1ccnc(NC(c2cccnc2)c2ccc3cccnc3c2O)c1 (stereo unspecified)	13	+	21	-1	-1
CCOc1ccc(C(=O)Nc2ccc(N3CCN(C(C)=O)CC3)cc2)cc1[N+](=O)[O-]	-1	37	6	-1	/
O=C(NC(=O)c1ccccc1Cl)C(=O)Nc1ccc(Cl)cc1	7	3	29	-4	/
O=C(Cn1cnc2c(nnn2Cc2ccccc2F)c1=O)N1CCN(c2ccccc2)CC1	14	161	7	5	/
Cc1cc(NC(=O)c2ccc(N3C(=O)CCC3=O)cc2)no1	3	701*	14	7	0
COc1ccc(NS(=O)(=O)c2ccc(NC(=O)C3CCCO3)cc2)cc1 (stereo unspecified)	-8	-5	10	4	/
